Where “and” joins values, the source holds several entries; their conditions need not be identical. Equal values may be shown once. Some structures have more than one record in an assay (separate samples or runs), and their calls can disagree. Calls of active or inactive are those of the source. Rule for the calls: active = hit-call score of the fitted dose curve at least 0.9, where 1 is the maximum; inactive = score below 0.9.

Read-out in the first assay: Urokinase-type plasminogen activator receptor (uPAR), PLAUR (gene 5329)
Nature of the assay: BSK_CASM3C_uPAR: BioMAP Diversity Plus: CASM3C Assay for Urokinase-type plasminogen activator receptor (uPAR) Biomarker Activity (AID 2283054).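 Note: cell-surface uPAR protein level quantified by ELISA.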 Particulars: primary human coronary artery smooth muscle cells; actives raise or lower the signal.
In the case of `O=C(O)CCCOc1ccc(Cl)cc1Cl`, the outcome was inactive.

With `O=C(O)C(F)(F)C(F)(F)C(F)(F)C(F)(F)C(F)(F)C(F)(F)C(F)(F)F`, the outcome was inactive.

With `COc1nn(CSP(=S)(OC)OC)c(=O)s1`, the outcome was inactive.

Take `CC1(c2ccc(Oc3ccccc3)cc2)OC(=O)N(Nc2ccccc2)C1=O` (stereo not drawn): the concentration at half-maximal activity (AC50) (as a rule, the concentration at which the activity in the assay is half-maximal) was 5.52 µM (active).

As to `ClC1C(Cl)C(Cl)C(Cl)C(Cl)C1Cl` (stereo not drawn), the AC50 was 29 µM (active) and the result was inactive.

With `N#CN`, the outcome was inactive.

For `COC(=O)c1ccccc1S(=O)(=O)NC(=O)N(C)c1nc(C)nc(OC)n1`, the result was inactive.

On to `O=C(NC(=O)c1c(F)cccc1F)Nc1ccc(OC(F)(F)C(F)OC(F)(F)F)c(Cl)c1` (stereo not drawn), for which the outcome was inactive.

Turning to `CNC(=O)/C=C(\C)OP(=O)(OC)OC`, the result was inactive.

In the case of `O=S(=O)(O)C(F)(F)C(F)(F)C(F)(F)C(F)(F)C(F)(F)C(F)(F)C(F)(F)C(F)(F)F`, the outcome was inactive.

As for `COc1cc(OC)nc(NC(=O)NS(=O)(=O)c2cc(NC=O)ccc2C(=O)N(C)C)n1`, the outcome was inactive.

Turning to `O=C(O)COc1ccc(Cl)cc1Cl`, the result was inactive.

On to `CC1(C)C(C=C(Cl)Cl)C1C(=O)OC(C#N)c1ccc(F)c(Oc2ccccc2)c1` (stereo not drawn), for which the result was inactive.

With `CCN(CC)C(=O)SCc1ccc(Cl)cc1`, the result was inactive.

In the case of `Oc1cc(Cl)ccc1Oc1ccc(Cl)cc1Cl`, the AC50 was 32 µM (active) [middle of 4 runs].

Consider `Oc1ccc(Cl)cc1Cc1ccccc1`, for which the AC50 is 33.9 µM (active) [middle of 6 runs] and the outcome was inactive.

`C[C@H]1[C@H](c2ccc(Cl)cc2)SC(=O)N1C(=O)NC1CCCCC1`: the result was inactive.

As to `CC(C)(C)C(O)/C(=C\c1ccc(Cl)cc1Cl)n1cncn1` (stereo not drawn), the outcome was inactive.

For the molecule `CCC(C)(NC(=O)c1cc(Cl)c(C)c(Cl)c1)C(=O)CCl` (stereo not drawn), the AC50 is 11.5 µM (active).

`COC(=O)c1ccccc1CS(=O)(=O)NC(=O)Nc1nc(OC)cc(OC)n1`: the result was inactive.

Regarding `COC(=O)c1ccccc1S(=O)(=O)NC(=O)Nc1nc(C)nc(OC)n1`, the outcome was inactive.

Consider `CC(C)OC(=O)Nc1cccc(Cl)c1`, for which the outcome was inactive.

Take `CCOc1nc(NC)nc(NC(=O)NS(=O)(=O)c2ccccc2C(=O)OC)n1`: the outcome was inactive.

With `O=C(Nc1ccccc1)Nc1cnns1`, the result was inactive.

Turning to `CNC(=O)Oc1ccccc1OC(C)C`, the result was inactive.

On to `O=[N+]([O-])c1c(Cl)c(Cl)c(Cl)c(Cl)c1Cl`, for which the result was inactive.

Read-out in the next assay: Vascular cell adhesion molecule 1 (VCAM1), VCAM1 (gene 7412)
Nature of the assay: BSK_CASM3C_VCAM1: BioMAP Diversity Plus: CASM3C Assay for Vascular cell adhesion molecule 1 (VCAM1) Biomarker Activity (AID 2283055).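 Note: VCAM-1 protein level quantified by ELISA on the cells.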 To be noted: primary human coronary artery smooth muscle cells; actives raise or lower the signal.
On to `O=C(O)CCCOc1ccc(Cl)cc1Cl`, for which the result was inactive.

`O=C(O)C(F)(F)C(F)(F)C(F)(F)C(F)(F)C(F)(F)C(F)(F)C(F)(F)F`: the outcome was inactive.

Take `COc1nn(CSP(=S)(OC)OC)c(=O)s1`: the result was inactive.

Turning to `CC1(c2ccc(Oc3ccccc3)cc2)OC(=O)N(Nc2ccccc2)C1=O` (stereo not drawn), the AC50 is 18 µM (active).

For `ClC1C(Cl)C(Cl)C(Cl)C(Cl)C1Cl` (stereo not drawn), the AC50 was 32.2 µM (active) and 32.4 µM (active); the result was inactive.

Take `N#CN`: the result was inactive.

As to `COC(=O)c1ccccc1S(=O)(=O)NC(=O)N(C)c1nc(C)nc(OC)n1`, the result was inactive.

On to `O=C(NC(=O)c1c(F)cccc1F)Nc1ccc(OC(F)(F)C(F)OC(F)(F)F)c(Cl)c1` (stereo not drawn), for which the result was inactive.

Consider `CNC(=O)/C=C(\C)OP(=O)(OC)OC`, for which the outcome was inactive.

On to `O=S(=O)(O)C(F)(F)C(F)(F)C(F)(F)C(F)(F)C(F)(F)C(F)(F)C(F)(F)C(F)(F)F`, for which the concentration at half-maximal activity (AC50) is 13 µM (active) and 30 µM (active); the result was inactive.

With `COc1cc(OC)nc(NC(=O)NS(=O)(=O)c2cc(NC=O)ccc2C(=O)N(C)C)n1`, the result was inactive.

As for `O=C(O)COc1ccc(Cl)cc1Cl`, the outcome was inactive.

Take `CC1(C)C(C=C(Cl)Cl)C1C(=O)OC(C#N)c1ccc(F)c(Oc2ccccc2)c1` (stereo not drawn): the result was inactive.

For `CCN(CC)C(=O)SCc1ccc(Cl)cc1`, the result was inactive.

For the molecule `Oc1cc(Cl)ccc1Oc1ccc(Cl)cc1Cl`, the half-maximal activity concentration (AC50) was 35.4 µM (active) [middle of 4 runs].

As to `Oc1ccc(Cl)cc1Cc1ccccc1`, the AC50 is 33.2 µM (active) [middle of 7 runs].

`C[C@H]1[C@H](c2ccc(Cl)cc2)SC(=O)N1C(=O)NC1CCCCC1`: the result was inactive.

In the case of `CC(C)(C)C(O)/C(=C\c1ccc(Cl)cc1Cl)n1cncn1` (stereo not drawn), the outcome was inactive.

`CCC(C)(NC(=O)c1cc(Cl)c(C)c(Cl)c1)C(=O)CCl` (stereo not drawn): the AC50 was 9.89 µM (active).

With `COC(=O)c1ccccc1CS(=O)(=O)NC(=O)Nc1nc(OC)cc(OC)n1`, the outcome was inactive.

Regarding `COC(=O)c1ccccc1S(=O)(=O)NC(=O)Nc1nc(C)nc(OC)n1`, the outcome was inactive.

On to `CC(C)OC(=O)Nc1cccc(Cl)c1`, for which the result was inactive.

Take `CCOc1nc(NC)nc(NC(=O)NS(=O)(=O)c2ccccc2C(=O)OC)n1`: the outcome was inactive.

For the molecule `O=C(Nc1ccccc1)Nc1cnns1`, the outcome was inactive.

Turning to `CNC(=O)Oc1ccccc1OC(C)C`, the result was inactive.

On to `O=[N+]([O-])c1c(Cl)c(Cl)c(Cl)c(Cl)c1Cl`, for which the outcome was inactive.

Read-out in another assay: Collagen III, COL3A1 (gene 1281)
Kind of assay: BSK_hDFCGF_CollagenIII: BioMAP Diversity Plus: hDFCGF Assay for Collagen III Biomarker Activity (AID 2283056). To be noted: primary human foreskin fibroblasts; actives raise or lower the signal. An outline of the steps: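 Human foreskin primary fibroblasts were exposed to test chemicals for 24 h, after which collagen III was quantified by ELISA. Activity was fitted bidirectionally against DMSO as negative control and baseline.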
In the case of `O=C(O)CCCOc1ccc(Cl)cc1Cl`, the outcome was inactive.

`O=C(O)C(F)(F)C(F)(F)C(F)(F)C(F)(F)C(F)(F)C(F)(F)C(F)(F)F`: the outcome was inactive.

With `COc1nn(CSP(=S)(OC)OC)c(=O)s1`, the outcome was inactive.

`CC1(c2ccc(Oc3ccccc3)cc2)OC(=O)N(Nc2ccccc2)C1=O` (stereo not drawn): the outcome was inactive.

For `ClC1C(Cl)C(Cl)C(Cl)C(Cl)C1Cl` (stereo not drawn), the AC50 is 20 µM (active) and the outcome was inactive.

Turning to `N#CN`, the outcome was inactive.

As to `COC(=O)c1ccccc1S(=O)(=O)NC(=O)N(C)c1nc(C)nc(OC)n1`, the result was inactive.

For the molecule `O=C(NC(=O)c1c(F)cccc1F)Nc1ccc(OC(F)(F)C(F)OC(F)(F)F)c(Cl)c1` (stereo not drawn), the result was inactive.

Take `CNC(=O)/C=C(\C)OP(=O)(OC)OC`: the outcome was inactive.

`O=S(=O)(O)C(F)(F)C(F)(F)C(F)(F)C(F)(F)C(F)(F)C(F)(F)C(F)(F)C(F)(F)F`: the AC50 was 35.1 µM (active) and 30.8 µM (active); the result was inactive.

Turning to `COc1cc(OC)nc(NC(=O)NS(=O)(=O)c2cc(NC=O)ccc2C(=O)N(C)C)n1`, the result was inactive.

`O=C(O)COc1ccc(Cl)cc1Cl`: the outcome was inactive.

Take `CC1(C)C(C=C(Cl)Cl)C1C(=O)OC(C#N)c1ccc(F)c(Oc2ccccc2)c1` (stereo not drawn): the AC50 was 0.189 µM (active).

For the molecule `CCN(CC)C(=O)SCc1ccc(Cl)cc1`, the outcome was inactive.

Regarding `Oc1cc(Cl)ccc1Oc1ccc(Cl)cc1Cl`, the AC50 is 7.46 µM (active) [middle of 4 runs].

`C[C@H]1[C@H](c2ccc(Cl)cc2)SC(=O)N1C(=O)NC1CCCCC1`: the AC50 is 5.46 µM (active).

On to `CC(C)(C)C(O)/C(=C\c1ccc(Cl)cc1Cl)n1cncn1` (stereo not drawn), for which the result was inactive.

Consider `CCC(C)(NC(=O)c1cc(Cl)c(C)c(Cl)c1)C(=O)CCl` (stereo not drawn), for which the AC50 is 11.3 µM (active).

As to `COC(=O)c1ccccc1CS(=O)(=O)NC(=O)Nc1nc(OC)cc(OC)n1`, the outcome was inactive.

Consider `COC(=O)c1ccccc1S(=O)(=O)NC(=O)Nc1nc(C)nc(OC)n1`, for which the outcome was inactive.

With `CC(C)OC(=O)Nc1cccc(Cl)c1`, the result was inactive.

For `CCOc1nc(NC)nc(NC(=O)NS(=O)(=O)c2ccccc2C(=O)OC)n1`, the result was inactive.

For `O=C(Nc1ccccc1)Nc1cnns1`, the result was inactive.

As for `CNC(=O)Oc1ccccc1OC(C)C`, the result was inactive.

As for `O=[N+]([O-])c1c(Cl)c(Cl)c(Cl)c(Cl)c1Cl`, the concentration at half-maximal activity (AC50) was 14.9 µM (active).
